In the supplement of paper PMC9694430:

Tests used:
Test in all cases: thermal shift delta Tm vs DMSO control; higher = stronger stabilization (binding)
Details in all cases: 12.5 µM; protein concentration 2 µM
[1] = tested on: LOC_OS02G45750-cb003
Outline: (§1)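 Compounds dissolved in DMSO were added to purified rice kinase domain constructs, which had been expressed in E. coli, for differential scanning fluorimetry. Each well held 19.5 μl of 2 μM kinase in 100 mM potassium phosphate pH 7.5, 150 mM NaCl, 10% glycerol and 5 × SYPRO Orange. Fluorescence was followed from 25°C to 95°C at a rate of 0.05°C/s. Shifts in Boltzmann-fitted melting temperature are triplicate means relative to DMSO-only protein.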

[2] = tested on: LOC_OS02G54510-cb004
Outline: as §1

[3] = tested on: LOC_OS03G04050-cb001
Outline: as §1

[4] = tested on: LOC_OS03G12390-cb001
Outline: as §1

[5] = tested on: LOC_OS03G27990-cb004
Outline: as §1

[6] = tested on: LOC_OS03G50450-cb001
Outline: as §1

[7] = tested on: LOC_OS03G50810-cb003
Outline: as §1

[8] = tested on: LOC_OS04G35114-cb001
Outline: as §1

[9] = tested on: T1, LOC_OS04G38480-cb003
T1 sequence (whole entry): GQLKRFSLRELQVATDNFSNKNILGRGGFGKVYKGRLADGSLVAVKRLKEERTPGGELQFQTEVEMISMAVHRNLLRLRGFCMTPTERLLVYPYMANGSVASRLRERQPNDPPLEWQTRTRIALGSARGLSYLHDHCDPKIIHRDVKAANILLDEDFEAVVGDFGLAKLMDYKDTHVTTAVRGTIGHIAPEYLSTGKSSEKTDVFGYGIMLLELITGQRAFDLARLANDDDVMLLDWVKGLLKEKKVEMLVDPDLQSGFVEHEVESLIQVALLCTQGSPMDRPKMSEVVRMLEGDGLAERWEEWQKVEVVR
Outline: as §1

[10] = tested on: T2, LOC_OS04G41100-cb001
T2 sequence (whole entry): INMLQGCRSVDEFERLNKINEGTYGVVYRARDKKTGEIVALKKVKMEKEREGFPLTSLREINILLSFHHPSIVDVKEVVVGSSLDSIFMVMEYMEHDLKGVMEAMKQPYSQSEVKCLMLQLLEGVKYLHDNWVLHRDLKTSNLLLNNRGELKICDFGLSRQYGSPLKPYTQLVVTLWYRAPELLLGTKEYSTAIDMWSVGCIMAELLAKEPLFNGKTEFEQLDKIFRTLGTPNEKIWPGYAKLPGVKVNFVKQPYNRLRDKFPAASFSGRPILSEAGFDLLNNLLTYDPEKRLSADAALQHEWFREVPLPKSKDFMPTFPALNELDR
Outline: as §1

[11] = tested on: LOC_OS04G57630-cb004
Outline: as §1

[12] = tested on: LOC_OS05G07850-cb002
Outline: as §1

[13] = tested on: LOC_OS05G16824-cb004
Outline: as §1

[14] = tested on: LOC_OS05G28520-cb001
Outline: as §1

[15] = tested on: LOC_OS05G30820-cb001
Outline: as §1

[16] = tested on: LOC_OS05G43570-cb004
Outline: as §1

[17] = tested on: LOC_OS06G16330-cb003
Outline: as §1

[18] = tested on: T3, LOC_OS06G22820-cb001
T3 sequence (whole entry): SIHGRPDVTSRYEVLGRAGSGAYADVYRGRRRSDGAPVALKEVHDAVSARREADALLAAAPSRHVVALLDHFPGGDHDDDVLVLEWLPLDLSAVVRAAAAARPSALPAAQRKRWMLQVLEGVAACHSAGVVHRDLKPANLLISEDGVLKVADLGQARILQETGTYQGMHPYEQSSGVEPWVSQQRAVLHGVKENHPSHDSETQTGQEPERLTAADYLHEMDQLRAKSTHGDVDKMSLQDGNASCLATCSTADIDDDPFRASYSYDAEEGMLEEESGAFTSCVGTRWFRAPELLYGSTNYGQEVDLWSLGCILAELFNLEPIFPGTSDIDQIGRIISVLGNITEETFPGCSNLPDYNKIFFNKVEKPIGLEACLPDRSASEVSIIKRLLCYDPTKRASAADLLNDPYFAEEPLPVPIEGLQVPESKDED
Outline: as §1

[19] = tested on: LOC_OS07G06570-cb004
Outline: as §1

[20] = tested on: LOC_OS07G07230-cb001
Outline: as §1

Sequence of LOC_OS06G16330-cb003 (as listed by the source): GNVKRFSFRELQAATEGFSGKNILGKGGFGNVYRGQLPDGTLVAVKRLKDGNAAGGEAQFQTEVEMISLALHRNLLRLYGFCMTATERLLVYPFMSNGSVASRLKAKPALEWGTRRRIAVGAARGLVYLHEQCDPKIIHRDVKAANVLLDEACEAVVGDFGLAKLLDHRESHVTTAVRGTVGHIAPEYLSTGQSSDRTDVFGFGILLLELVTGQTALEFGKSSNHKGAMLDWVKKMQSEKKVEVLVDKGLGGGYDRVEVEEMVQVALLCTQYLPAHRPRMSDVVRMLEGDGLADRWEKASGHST

SMILES | thermal shift delta Tm [1] [°C] | thermal shift delta Tm [2] [°C] | thermal shift delta Tm [3] [°C] | thermal shift delta Tm [4] [°C] | thermal shift delta Tm [5] [°C] | thermal shift delta Tm [6] [°C] | thermal shift delta Tm [7] [°C] | thermal shift delta Tm [8] [°C] | thermal shift delta Tm [9] [°C] | thermal shift delta Tm [10] [°C] | thermal shift delta Tm [11] [°C] | thermal shift delta Tm [12] [°C] | thermal shift delta Tm [13] [°C] | thermal shift delta Tm [14] [°C] | thermal shift delta Tm [15] [°C] | thermal shift delta Tm [16] [°C] | thermal shift delta Tm [17] [°C] | thermal shift delta Tm [18] [°C] | thermal shift delta Tm [19] [°C] | thermal shift delta Tm [20] [°C]
CC1=C(C(=O)Nc2cc3cn[nH]c3cc2F)C(c2ccc(C(F)(F)F)cc2)CC(=O)N1 (stereo not given) | 0.16 | 0.13 | 0.03 | 0.32 | -0.07 | 0.15 | 0.56 | 0.15 | 0 | 0.48 | -0.15 | 0.48 | -6.69 | -0.3 | 0.33 | 1.08 | -0.13 | 0.24 | 0.71 | 0.37
CNS(=O)(=O)C[C@H]1CC[C@H](N(C)c2[nH]cnc3nccc2-3)CC1 [Oclacitinib] | 3.43 | 0.36 | 0.63 | 1.78 | 1.09 | 1.35 | 1.01 | 1.87 | 0.99 | 0.23 | 0.5 | 7.33 | -0.02 | 0.31 | 0.53 | 0.33 | 3.72 | 0.36 | 1.6 | 0.51
CN1c2ccccc2C(=O)Nc2cnc(Nc3ccc(N4CCC(O)CC4)cc3)nc21 | 5.71 | 2.78 | 0.24 | 2.56 | 1.24 | -0.12 | 2.29 | 3.85 | 3.65 | 0.15 | 2.68 | 11.7 | 3.76 | 0.16 | 1.15 | 0.33 | 8.37 | 0.43 | 0.89 | 1.4
